CYP2C9 inhib: blocks human cytochrome P450 2C9 | 96,000 tested, 20% active | inhibition, % at 5 µM | AID 777 | CYP2C9 Supersomes, luciferin-H conversion, luminescence;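 active = blocking of liver enzyme CYP2C9 beyond about 50% at 5 µM, limit read from the data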
CYP2C19 inh: blocks human cytochrome P450 2C19; AID 778; inhibition, % at 5 µM; P33261; CYP2C19 Supersomes, luciferin-H EGE luminescence, 30 min; 96,000 tested, 21% active;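 active = CYP2C19 inhibition above a set limit at 5 µM in the primary screen, cut at about 50% in these data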;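 also: plate controls were negative control wells for no effect and 2.5 mM tranylcypromine positive control for full effect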
CYP2C9 act: CYP2C9 (human) activation; AID 1024; activation factor at 5 µM; P11712; recombinant CYP2C9, luciferin-H conversion, luminescence; active compounds read high; factor 1 = untreated enzyme, 0 = blocked; 96,000 tested, 1.4% active;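 active = activation factor of 2 or more for CYP2C9 at a 5 µM dose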;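 also: 0 = sulfaphenazole-blocked wells and 1 = vehicle-only wells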
CYP2C19 act: increases human CYP2C19 enzyme activity; P33261; recombinant CYP2C19, luciferin-H EGE luminescence; active compounds read high; 0 = fully inhibited enzyme, 1 = untreated enzyme; activation factor at 5 µM; 96,000 tested, under 10 active; AID 1025;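 active = activation factor of at least 2 at 5 µM in the primary screen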;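 also: 0 = wells with 2.5 mM tranylcypromine and 1 = vehicle-only wells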
EphB4 ephrin blk: blocks human EphB4 binding to ephrin-B2. inhibition, % at 7 µM. 97,000 tested, 0.15% active. EphB4 LBD / TNYL-RAW-Alexa532 peptide, fluorescence polarization. P54760;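 active = inhibition above the screen-wide mean inhibition plus 3 SD, cut at about 15% in these data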;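 also: 0% = DMSO wells and 100% = excess unlabeled TNYL-RAW peptide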
Target sequence (P54760 whole entry, looked up, the tested form may be a part): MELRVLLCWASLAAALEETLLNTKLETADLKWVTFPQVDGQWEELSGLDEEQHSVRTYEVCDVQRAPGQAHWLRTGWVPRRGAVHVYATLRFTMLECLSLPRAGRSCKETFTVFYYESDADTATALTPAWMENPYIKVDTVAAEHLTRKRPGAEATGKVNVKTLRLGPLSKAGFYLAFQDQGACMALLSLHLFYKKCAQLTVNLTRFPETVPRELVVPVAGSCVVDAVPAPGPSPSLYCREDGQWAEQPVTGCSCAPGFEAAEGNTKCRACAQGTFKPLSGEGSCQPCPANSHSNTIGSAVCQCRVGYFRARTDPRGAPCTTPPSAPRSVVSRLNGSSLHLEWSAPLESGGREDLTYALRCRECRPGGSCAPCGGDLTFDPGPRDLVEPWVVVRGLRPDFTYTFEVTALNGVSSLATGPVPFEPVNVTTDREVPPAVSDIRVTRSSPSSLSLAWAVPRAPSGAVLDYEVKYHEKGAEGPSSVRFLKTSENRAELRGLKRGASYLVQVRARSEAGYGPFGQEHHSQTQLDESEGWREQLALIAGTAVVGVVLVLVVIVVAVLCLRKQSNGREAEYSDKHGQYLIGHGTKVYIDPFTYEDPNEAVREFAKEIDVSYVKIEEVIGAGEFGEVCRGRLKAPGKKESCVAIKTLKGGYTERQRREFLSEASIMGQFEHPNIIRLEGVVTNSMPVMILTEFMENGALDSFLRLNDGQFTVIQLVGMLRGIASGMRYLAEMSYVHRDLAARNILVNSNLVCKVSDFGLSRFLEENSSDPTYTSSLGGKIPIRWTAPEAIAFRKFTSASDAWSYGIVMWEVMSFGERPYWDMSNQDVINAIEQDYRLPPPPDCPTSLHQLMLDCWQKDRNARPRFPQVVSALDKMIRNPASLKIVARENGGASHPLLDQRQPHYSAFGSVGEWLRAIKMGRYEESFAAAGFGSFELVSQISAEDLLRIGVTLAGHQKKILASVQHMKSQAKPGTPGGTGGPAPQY
Starred values were filed as active, the others as inactive; . = no result given. An excerpt weighted towards active compounds, which were near 27% of everything screened.

SMILES	CYP2C9 inhib	CYP2C19 inh	CYP2C9 act	CYP2C19 act	EphB4 ephrin blk
C=CCc1c(C)nc(SC)nc1Nc1ccc(C)cc1	5	6	0.9	0.9	1
Cc1ccc(-c2ccc(C(=O)O)[nH]2)cc1	-7	-3	1.1	1	16*
COc1ccc2c(c1)cc(C)c1nnc(SCC(=O)N(C)c3nc(-c4ccccc4)cs3)n12	6	-10	0.9	1.1	-6
OC(CSc1c(Cl)cccc1Cl)CN1CCN(c2ccccc2F)CC1 (stereo unspecified)	30	21	0.7	0.8	14
CCN1CCN(C(=O)c2cc3c(=O)n4ccccc4nc3n2Cc2ccccc2)CC1	-3	1	1	1	.
CCN(CCC(=O)Nc1ccc(Br)c(C)c1)Cc1ccccc1	64*	38	0.4	0.6	-5
CCc1nc(SCC(=O)c2cc(C)ccc2C)n[nH]1	-60	32	1.6	0.7	1
Cc1cccc(Nc2nc(N)nc(CN3CCC(C)CC3)n2)c1C	.	.	.	.	6
CS(=O)(=O)N1CCc2cc(S(=O)(=O)N3CCN(Cc4ccc5c(c4)OCO5)CC3)ccc21	12	10	0.9	0.9	-1
COC(=O)c1sccc1NC(=S)N1CCCCC1C (stereo unspecified)	22	63*	0.8	0.4	2
CC(=O)c1ccc(NC(=O)C2CCN(S(=O)(=O)c3cccc4cccnc34)CC2)cc1	-86	4	1.9	1	4
O=C(CCN1C(=O)c2ccccc2S1(=O)=O)Nc1nc2c(s1)CCCC2	88*	84*	0.1	0.2	3
C=CCOC(=O)C1=C(C)N(C)C(=O)NC1c1cc2c(cc1Br)OCO2 (stereo unspecified)	71*	96*	0.3	0	.
CCN1C=C(C(=O)OC)C(c2cccc(C)c2)C(C(=O)OC)=C1	74*	70*	0.3	0.3	-4
COc1ccccc1Oc1ccc(S(=O)(=O)N2CCCC2)cc1	78*	56*	0.2	0.4	-2
O=C(OCCN1C(=O)c2ccccc2C1=O)c1cc(S(=O)(=O)N2CCOCC2)ccc1Cl	86*	78*	0.1	0.2	-3
Cc1cccc(-n2c(SCCC(=O)O)nnc2-c2cccs2)c1C	-19	6	1.2	0.9	-6
CC(NC(=O)OC(C)(C)C)C(=O)N1CCCC1C(=O)NC(Cc1ccccc1)C(N)=O (stereo unspecified)	0	-2	1	1	13
COc1ccc(C(C)=O)cc1COC(=O)c1ccc(OCc2c(C)noc2C)cc1	76*	88*	0.2	0.1	5
C/C(=N/n1cnnc1)c1cccnc1	2	0	1	1	-5
Cn1c(SCc2nc3ccccc3s2)nnc1-c1cccs1	35	92*	0.7	0.1	.
COc1ccccc1NC(=O)CSc1nnc(CNC(=O)COc2ccc(Cl)cc2)o1	-122	59*	2.2*	0.4	-2
CCOC(=O)CNC(=O)c1cn(CC(C)C)c(=O)c2cc(OC)c(OC)cc12	.	.	.	.	0
CCOc1ccc(N(CC(=O)NCCCOC)S(C)(=O)=O)cc1	-10	10	1.1	0.9	.
O=S1(=O)N=C(N2CCN(c3ccc(F)cc3)CC2)c2ccccc21	-1	7	1	0.9	-2
SMILES	CYP2C9 inhib	CYP2C19 inh	CYP2C9 act	CYP2C19 act	EphB4 ephrin blk
Cn1c(=O)c2c(nc(NCCCO)n2C/C=C/c2ccccc2)n(C)c1=O	68*	90*	0.3	0.1	-3
O=C(CN(Cc1cccs1)C(=O)CNC(=O)c1ccco1)NC1CCCCC1	50*	9	0.5	0.9	-6
Cc1ccccc1NC1=C(Cl)C(=O)OC1OC(=O)c1ccco1 (stereo unspecified)	48	28	0.5	0.7	-2
O=C(N1CCOCC1)N1CCN(S(=O)(=O)N2CCOCC2)CC1	6	0	0.9	1	0
c1cn(CCCNc2ncnc3sc4c(c23)CCC4)cn1	97*	100*	0	0	.
Cc1cc(C)nc(CC(N)=O)n1	-10	-11	1.1	1.1	-2
COC(=O)c1cnn(C(=O)c2ccccc2Br)c1N	-3	37	1	0.6	-4
Cc1cc(C)nc(SCC(=O)N2CCCCC2)n1	-18	-5	1.2	1	4
Cc1ccn(CC(=O)O)c(=O)c1	-24	-28	1.2	1.3	0
CS(=O)(=O)N(Cc1nnc(-c2cccs2)o1)c1ccc(Cl)cc1F	88*	99*	0.1	0	3
Cc1cccc(C)c1NC(=O)c1c(C)nn(-c2ccccc2)c1Cl	44	51*	0.6	0.5	1
Cc1ccc(CC(=O)Nc2nc3c(s2)CCCC3)cc1	87*	42	0.1	0.6	-2
Cc1cccc(-c2nsc(SCC(=O)Nc3nccs3)n2)c1	48	36	0.5	0.6	2
O=C(NCc1ccco1)Nc1ccc(Br)cc1Cl	53*	47	0.5	0.5	1
c1ccc(-c2c[nH]c3[n+]2CCCCC3)cc1	-4	55*	1	0.5	-7
O=C(Nc1ccccc1)N1CC=C(c2ccccc2)CC1	19	33	0.8	0.7	-8
COc1cccc(NC(=O)Nc2ccc3nsnc3c2)c1	64*	-1	0.4	1	-1
CCCCn1c(SCC(=O)N2CCN(c3ccccc3)CC2)nc2ccsc2c1=O	88*	51*	0.1	0.5	7
Cc1nn(Cc2ccccc2)c(Cl)c1C(=O)OCc1nnc(-c2ccc(Cl)cc2)o1	62*	40	0.4	0.6	6
Cc1occc1-c1nnc(SCC(=O)Nc2nccs2)n1CCc1ccccc1	26	40	0.7	0.6	0
COc1ccc(Cc2nc(C(=O)Nc3ccc(Cl)cc3)cs2)cc1	90*	83*	0.1	0.2	2

Source: PubChem
